# Source: paper PMC7862700, “An all-to-all approach to the identification of sequence-specific readers for epigenetic DNA modifications on cytosine”
# Assays:
# Assay in all cases: DAPPL (digital affinity profiling via proximity ligation, sequencing); 10 mM Tris-HCl pH 7.5, 50 mM NaCl, 1 mM DTT, 4% glycerol, room temperature, 30 min; GST-TFs on glutathione beads, 16-mer random dsDNA library, 0.1% formaldehyde crosslink after washing; high values mean tight binding
# [1] = biological target: T1, FEV (Homo sapiens, UniProt Q99581 1-238); details: protein: recombinant; tags: N-terminal GST; dsDNA, one strand shown
# T1 sequence: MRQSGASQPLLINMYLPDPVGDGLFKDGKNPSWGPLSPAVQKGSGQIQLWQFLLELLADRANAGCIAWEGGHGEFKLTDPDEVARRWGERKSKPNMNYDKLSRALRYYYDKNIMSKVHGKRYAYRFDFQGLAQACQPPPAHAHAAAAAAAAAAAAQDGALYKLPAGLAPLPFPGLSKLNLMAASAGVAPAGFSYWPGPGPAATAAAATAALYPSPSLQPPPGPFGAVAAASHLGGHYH
# Method in brief: (§1)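 A tag-only sample was pooled with DNA-barcoded human transcription factors that had been expressed in yeast as GST fusions and captured on glutathione beads. The pools were incubated for 30 min at room temperature with 200 nmole of a random double-stranded 16-mer DNA library in Tris/NaCl/DTT/glycerol buffer, then washed, crosslinked with 0.1% formaldehyde, proximity-ligated (BsaI/T4 ligase, 1 h, 37 °C), PCR-amplified and sequenced on an Illumina NextSeq500. Binding signal is each hexamer's read frequency for a factor divided by its frequency for the tag-only sample.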
# [2] = biological target: ETV5 (Homo sapiens, UniProt P41161 1-510); details: protein: recombinant; tags: N-terminal GST; dsDNA, one strand shown
# Chain of ETV5 (P41161 whole entry): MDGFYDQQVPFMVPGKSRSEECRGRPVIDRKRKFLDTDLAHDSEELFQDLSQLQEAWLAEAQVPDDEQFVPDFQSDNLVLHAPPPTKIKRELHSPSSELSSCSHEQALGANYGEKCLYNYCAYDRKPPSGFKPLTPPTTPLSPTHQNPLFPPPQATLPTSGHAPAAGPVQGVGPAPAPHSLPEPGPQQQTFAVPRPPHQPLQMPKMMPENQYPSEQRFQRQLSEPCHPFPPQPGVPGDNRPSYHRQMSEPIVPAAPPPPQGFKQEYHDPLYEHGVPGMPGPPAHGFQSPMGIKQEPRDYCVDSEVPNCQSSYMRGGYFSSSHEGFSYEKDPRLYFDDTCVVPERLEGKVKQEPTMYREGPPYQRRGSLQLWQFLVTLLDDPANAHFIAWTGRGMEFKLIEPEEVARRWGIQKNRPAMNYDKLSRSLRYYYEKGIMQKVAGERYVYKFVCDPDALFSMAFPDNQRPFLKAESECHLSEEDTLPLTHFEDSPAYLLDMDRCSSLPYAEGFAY
# Method in brief: as §1
# [3] = biological target: HSF1 (Homo sapiens, UniProt Q00613 1-529); details: protein: recombinant; tags: N-terminal GST; chain copies: 3; dsDNA, one strand shown
# Chain of HSF1 (Q00613 whole entry): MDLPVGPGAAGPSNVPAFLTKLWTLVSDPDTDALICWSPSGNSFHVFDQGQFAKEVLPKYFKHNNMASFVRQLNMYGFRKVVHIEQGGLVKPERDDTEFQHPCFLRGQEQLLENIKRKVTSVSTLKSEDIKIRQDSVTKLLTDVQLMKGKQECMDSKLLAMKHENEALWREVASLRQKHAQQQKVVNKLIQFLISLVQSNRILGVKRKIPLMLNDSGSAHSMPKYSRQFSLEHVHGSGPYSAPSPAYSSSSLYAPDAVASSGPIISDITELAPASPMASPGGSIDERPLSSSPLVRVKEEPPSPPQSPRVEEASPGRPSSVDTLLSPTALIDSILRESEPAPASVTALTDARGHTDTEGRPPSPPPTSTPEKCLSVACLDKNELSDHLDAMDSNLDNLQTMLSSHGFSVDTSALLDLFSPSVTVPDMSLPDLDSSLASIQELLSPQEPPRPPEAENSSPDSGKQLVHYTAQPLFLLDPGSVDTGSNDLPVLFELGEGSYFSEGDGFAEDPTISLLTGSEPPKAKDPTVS
# Method in brief: as §1
# [4] = biological target: T2, SPIC (Homo sapiens, UniProt Q8N5J4 1-248); details: protein: recombinant; tags: N-terminal GST; dsDNA, one strand shown
# T2 sequence: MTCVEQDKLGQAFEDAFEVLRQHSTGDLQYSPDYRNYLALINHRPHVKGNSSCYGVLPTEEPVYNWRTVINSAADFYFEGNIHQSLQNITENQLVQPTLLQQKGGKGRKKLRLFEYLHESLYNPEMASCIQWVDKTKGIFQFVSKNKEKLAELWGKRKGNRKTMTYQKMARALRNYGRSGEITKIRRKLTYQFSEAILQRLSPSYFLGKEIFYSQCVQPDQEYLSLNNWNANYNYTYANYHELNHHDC
# Method in brief: as §1
# [5] = biological target: ELF4 (Homo sapiens, UniProt Q99607 1-663); details: protein: recombinant; tags: N-terminal GST; dsDNA, one strand shown
# Chain of ELF4 (Q99607 whole entry): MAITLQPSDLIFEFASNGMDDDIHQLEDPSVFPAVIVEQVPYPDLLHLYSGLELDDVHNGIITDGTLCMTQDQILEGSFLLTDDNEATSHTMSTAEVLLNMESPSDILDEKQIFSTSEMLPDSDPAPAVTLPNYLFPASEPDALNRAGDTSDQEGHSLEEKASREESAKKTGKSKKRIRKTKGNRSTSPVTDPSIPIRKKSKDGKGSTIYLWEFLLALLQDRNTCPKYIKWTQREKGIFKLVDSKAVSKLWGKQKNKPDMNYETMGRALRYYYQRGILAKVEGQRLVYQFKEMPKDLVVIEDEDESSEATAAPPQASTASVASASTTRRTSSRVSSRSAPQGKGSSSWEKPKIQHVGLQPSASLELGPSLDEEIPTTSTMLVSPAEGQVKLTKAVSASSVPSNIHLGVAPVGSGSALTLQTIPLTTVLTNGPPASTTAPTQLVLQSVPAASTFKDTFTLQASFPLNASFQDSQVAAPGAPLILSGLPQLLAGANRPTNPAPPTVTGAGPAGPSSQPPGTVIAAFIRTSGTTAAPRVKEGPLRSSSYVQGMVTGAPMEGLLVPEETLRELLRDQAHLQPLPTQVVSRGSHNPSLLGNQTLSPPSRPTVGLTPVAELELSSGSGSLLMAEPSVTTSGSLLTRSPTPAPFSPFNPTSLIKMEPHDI
# Method in brief: as §1
# [6] = biological target: T3, ELK4 (Homo sapiens, UniProt P28324-2 1-405); details: protein: recombinant; tags: N-terminal GST; dsDNA, one strand shown
# T3 sequence: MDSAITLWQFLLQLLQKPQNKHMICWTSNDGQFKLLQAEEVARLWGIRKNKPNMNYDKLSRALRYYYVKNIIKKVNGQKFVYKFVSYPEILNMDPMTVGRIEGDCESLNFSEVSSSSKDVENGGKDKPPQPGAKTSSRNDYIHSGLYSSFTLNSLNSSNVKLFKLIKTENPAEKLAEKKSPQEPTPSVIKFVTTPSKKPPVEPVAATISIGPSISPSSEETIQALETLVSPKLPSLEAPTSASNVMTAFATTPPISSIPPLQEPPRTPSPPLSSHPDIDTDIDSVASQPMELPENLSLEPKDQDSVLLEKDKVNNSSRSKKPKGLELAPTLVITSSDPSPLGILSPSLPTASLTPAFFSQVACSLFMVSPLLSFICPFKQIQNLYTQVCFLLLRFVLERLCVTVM
# Method in brief: as §1
# [7] = biological target: T4, ETV2 (Homo sapiens, UniProt O00321 1-342); details: protein: recombinant; tags: N-terminal GST; dsDNA, one strand shown
# T4 sequence: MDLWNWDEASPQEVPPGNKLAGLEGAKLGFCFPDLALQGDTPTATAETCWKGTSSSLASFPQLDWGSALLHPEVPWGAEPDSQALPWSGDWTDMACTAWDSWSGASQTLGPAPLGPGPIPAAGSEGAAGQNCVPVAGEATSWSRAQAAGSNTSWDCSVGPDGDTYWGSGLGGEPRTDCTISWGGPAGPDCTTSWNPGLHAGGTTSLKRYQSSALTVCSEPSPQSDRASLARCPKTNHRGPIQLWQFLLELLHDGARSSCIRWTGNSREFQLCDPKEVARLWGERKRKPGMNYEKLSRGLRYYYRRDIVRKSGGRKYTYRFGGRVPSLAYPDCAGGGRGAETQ
# Method in brief: as §1
# [8] = biological target: T5, ELF3 (Homo sapiens, UniProt P78545 1-371); details: protein: recombinant; tags: N-terminal GST; dsDNA, one strand shown
# T5 sequence: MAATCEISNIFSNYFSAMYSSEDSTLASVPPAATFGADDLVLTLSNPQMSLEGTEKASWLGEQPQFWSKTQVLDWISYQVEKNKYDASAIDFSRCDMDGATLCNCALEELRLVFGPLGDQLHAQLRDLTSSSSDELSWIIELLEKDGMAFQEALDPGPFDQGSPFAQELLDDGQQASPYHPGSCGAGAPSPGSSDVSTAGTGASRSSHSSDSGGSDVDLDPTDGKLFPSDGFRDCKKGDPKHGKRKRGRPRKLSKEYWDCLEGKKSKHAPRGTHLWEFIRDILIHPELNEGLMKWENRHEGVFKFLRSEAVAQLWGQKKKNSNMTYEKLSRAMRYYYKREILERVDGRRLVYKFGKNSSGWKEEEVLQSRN
# Method in brief: as §1
# [9] = biological target: CRX (Homo sapiens, UniProt O43186 1-299); details: protein: recombinant; tags: N-terminal GST; dsDNA, one strand shown
# Chain of CRX (O43186 whole entry): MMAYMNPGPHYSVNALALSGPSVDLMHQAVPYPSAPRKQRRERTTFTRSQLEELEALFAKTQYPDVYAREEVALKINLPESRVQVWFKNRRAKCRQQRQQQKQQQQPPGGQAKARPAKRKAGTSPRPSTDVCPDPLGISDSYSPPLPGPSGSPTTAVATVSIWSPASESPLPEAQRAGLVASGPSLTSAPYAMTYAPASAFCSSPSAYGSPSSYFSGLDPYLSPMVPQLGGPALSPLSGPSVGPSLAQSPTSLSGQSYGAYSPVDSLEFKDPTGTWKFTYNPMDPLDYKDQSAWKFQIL
# Method in brief: as §1
# [10] = biological target: ETV1 (Homo sapiens, UniProt P50549 1-477); details: protein: recombinant; tags: N-terminal GST; dsDNA, one strand shown
# Chain of ETV1 (P50549 whole entry): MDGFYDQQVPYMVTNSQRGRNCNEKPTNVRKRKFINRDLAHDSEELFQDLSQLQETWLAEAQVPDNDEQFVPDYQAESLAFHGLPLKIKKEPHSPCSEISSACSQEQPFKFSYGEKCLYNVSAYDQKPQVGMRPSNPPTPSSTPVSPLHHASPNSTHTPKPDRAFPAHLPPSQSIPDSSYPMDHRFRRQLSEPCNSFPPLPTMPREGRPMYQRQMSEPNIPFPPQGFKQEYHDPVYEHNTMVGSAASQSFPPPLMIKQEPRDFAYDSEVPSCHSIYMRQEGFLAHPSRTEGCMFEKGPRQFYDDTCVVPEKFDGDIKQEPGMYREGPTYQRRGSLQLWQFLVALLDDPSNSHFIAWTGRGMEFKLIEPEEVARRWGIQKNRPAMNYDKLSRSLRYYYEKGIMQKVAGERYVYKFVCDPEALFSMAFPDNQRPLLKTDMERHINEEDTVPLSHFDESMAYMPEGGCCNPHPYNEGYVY
# Method in brief: as §1
sequence,measurement,setting,value
TTGGTG,binding signal,[1],"1.22 fold enrichment (6-mer frequency, TF over GST control)"
same,binding signal,[2],"1.32 fold enrichment (6-mer frequency, TF over GST control)"
same,binding signal,[3],"1.18 fold enrichment (6-mer frequency, TF over GST control)"
same,binding signal,[4],"1.32 fold enrichment (6-mer frequency, TF over GST control)"
same,binding signal,[5],"1.3 fold enrichment (6-mer frequency, TF over GST control)"
same,binding signal,[6],"1.44 fold enrichment (6-mer frequency, TF over GST control)"
same,binding signal,[7],"1.52 fold enrichment (6-mer frequency, TF over GST control)"
same,binding signal,[8],"1.3 fold enrichment (6-mer frequency, TF over GST control)"
same,binding signal,[9],"1.28 fold enrichment (6-mer frequency, TF over GST control)"
same,binding signal,[10],"1.41 fold enrichment (6-mer frequency, TF over GST control)"
